# In the library only some 4% were active in any assay of this set; here they are far more common.
# CF NFkB inh = inhibitors of PAF-induced NF-kB signaling, primary screen, cell-based, GFP fluorescence, uHTS. KKLEB NF-kB-GFP reporter, GFP fluorescence overnight. inhibition, % at 5 µM. hit rate 0.86% among 360,000. AID 588850, 2011;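 active means at least 50% inhibition at 5 µM, scaled per plate between neutral and stimulator controls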;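 further: PAF is a Pseudomonas aeruginosa culture filtrate used as stimulus; plate controls were PAF-stimulated DMSO wells for no effect and unstimulated DMSO wells for full effect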
# KKLEB cytotox = cytotoxicity in KKLEB CF airway cells, primary screen, cytotoxicity control for CF NF-kB inhibitor project, cell-based, uHTS, fluorescence assay plates | hit rate 0.36% among 360,000 | activity change (cytotoxicity), % at 5 µM | KKLEB CF airway cells viability, ATPlite luminescence, overnight; hits give low values; cells stimulated with P. aeruginosa culture filtrate;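 active means corrected activity change at or below -50% at 5 µM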
# TROY signal inh = inhibitors of TROY-driven NF-kB signaling, primary screen, Q293 LMP1-TROYcd cells, NF-kB luciferase, uHTS. Q293 LMP1-TROYcd NF-kB luciferase reporter, 4 h. inhibition, % at 10 µM. hit rate 0.98% among 360,000. AID 1347056, 2019;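 active means compounds whose plate-normalised and pattern-corrected inhibition of the luciferase reporter signal at the single screening dose is 50% or more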
# Peg3 prom inh = Peg3 promoter-driven luciferase inhibitors, primary screen, cell-based, HeLa, luciferase luminescence; hit rate 1.7% among 360,000; HeLa PEG-Prom luciferase reporter, overnight; inhibition, % at 20 µM;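 active means inhibition of at least 50% at 20 µM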
# TWEAK-Fn14 inh = inhibitors of TWEAK-Fn14 signaling, primary screen, luciferase reporter cells, uHTS; hit rate 2% among 360,000; TWEAK-stimulated Fn14 reporter cells, luciferase luminescence, 8 h; inhibition, % at 10 µM; in the data active means inhibition above about 50%
# HIF-2a block = HIF-2a reporter inhibitors, primary screen, luminescence, 786-0 RCC cells; 786-0 RCC cells HIF-2a reporter, luciferase luminescence, overnight; inhibition, % at 18.8 µM; hit rate 0.72% among 360,000; AID 624352, 2012;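 active means inhibition of the luminescence signal of 40% or more relative to plate controls, in a single-dose primary screen at 18.75 µM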
# * hit, by the source's call; / = not tested or not shown.
SMILES,CF NFkB inh,KKLEB cytotox,TROY signal inh,Peg3 prom inh,TWEAK-Fn14 inh,HIF-2a block
CN(CC(=O)NC1CCCCC1)S(=O)(=O)c1ccc(Cl)cc1,4,-2,-7,91*,-10,3
Cc1ccc(S(=O)(=O)NC2CC(C)(C)NC(C)(C)C2)c(C)c1C,12,-3,-4,3,20,20
CN(C)CCN(C)c1cc2c(c3c1ccn3C)C1CCC2O1 (configuration not stated),-6,-12,-10,-12,-26,3
O=C(CC(=O)Nc1ccc(Cl)cc1)N/N=C\c1cccc(F)c1,-3,-13,-11,12,8,11
COc1ccc(CNC(=O)Cn2nc([N+](=O)[O-])cc2C)cc1,13,6,16,14,17,11
CCOc1ccc(C)cc1-n1nc2ccccc2n1,2,2,-57,-29,-8,-9
COc1ccc(OC)c(C(=O)/C=C/c2cccnc2)c1,23,-14,-16,75*,27,39
COc1ccc([N+](=O)[O-])cc1Nc1c2ccccc2nc2ccccc12,2,-35,3,58*,-14,15
Cc1ccc(S(=O)(=O)NC(CC(C)C)C(=O)Oc2ccc3c4c(c(=O)oc3c2)CCC4)cc1 (configuration not stated),-11,14,69*,10,34,-15
CC(C)N=c1scc(-c2cccs2)n1/N=C/c1ccc(O)c(O)c1O,-23,-2,14,-79,54*,-72
CCOC(=O)CC1(CC)Oc2ccccc2N1S(=O)(=O)c1ccc(C)cc1 (configuration not stated),/,/,/,/,/,6
Cc1cccc(NC(=O)c2ccc(Cl)c(S(=O)(=O)N3CCc4ccccc43)c2)n1,-2,12,37,16,58*,0
COc1ccccc1C(=O)NC1CCN(C(=O)Nc2ccc(F)cc2)CC1,-5,4,9,23,9,11
CSc1nc2ccc(Cl)cc2[nH]1,14,-8,-13,-14,4,-36
COc1cccc(/C(C)=N/Nc2ccc(S(=O)(=O)N3CCCCC3)cn2)c1,-5,-1,12,22,17,19
CN=C1N(C)C[C@@H]2[C@@H]3C(=O)N(C)C(=O)[C@@H]3[C@](C)(C(=O)OC)N12,0,14,4,2,8,9
CCOC1=C2CN(S(=O)(=O)c3ccc(C)cc3)[C@@H](c3cccs3)C[C@H]2[C@H]2C(=O)N(c3ccccc3)C(=O)[C@H]2C1,-1,-3,9,11,-18,5
CC(=O)c1c(C)[nH]c(C(=O)N2CCc3ccccc32)c1C,-10,-1,-13,8,-2,3
COc1cc(C)ccc1N(CCCN1C(=O)c2cccc3cccc(c23)C1=O)C(=O)c1cccs1,13,-6,-14,12,40,12
CC1CCN(c2nc(/C=C/c3ccccc3)nc3ccccc23)CC1,-13,2,-42,-53,-23,-76
CC(c1ccco1)N(C(=O)COc1ccc(Cl)cc1Cl)c1ccccn1 (configuration not stated),7,-16,62*,-120,84*,-46
O=C(CSCc1ccccc1Br)NNC(=S)NCc1ccco1,-32,10,11,10,-6,9
Cc1ccc(N(Cc2ccccc2)C(=O)CSC(C)C(=O)Nc2cc(C)on2)cc1 (configuration not stated),-8,9,-5,-17,-81,-82
CCOC(=O)C1=C(COC(=O)COc2ccc(C#N)cc2)NC(=O)NC1C (configuration not stated),6,10,-1,9,90*,3
c1ccc2c(c1)CCN(c1nc3cc4c(cc3s1)OCCO4)C2,-5,-52*,75*,40,103*,47*
SMILES,CF NFkB inh,KKLEB cytotox,TROY signal inh,Peg3 prom inh,TWEAK-Fn14 inh,HIF-2a block
CCCn1c(N)c(C(=O)CSc2nnc(Cc3cccs3)n2C2CC2)c(=O)n(C)c1=O,-3,11,11,15,9,27
O=c1c(Cl)c(N2CCOCC2)cnn1-c1nc2ccccc2[nH]1,4,2,5,-135,30,-172
CCc1nc2ccc(C(=O)NC3CCN(Cc4ccccc4)CC3)cn2c1N(CC)Cc1cccc(Br)c1,24,-41,19,94*,-3,10
CC(C)c1c(C(=O)N/N=C/c2ccc3c(c2)OCO3)nnn1-c1nonc1N,-17,22,-30,-76,-32,-91
NS(=O)(=O)c1ccc2nc(NC(=O)Nc3ccccc3F)sc2c1,-9,13,8,-386,51*,-236
O=C(COC(=O)C1CC1)Nc1ccc(Cl)cc1Cl,44,-21,-6,-11,0,-14
O=C(Nc1ccon1)c1ccc2c(c1)OCO2,-3,11,-18,-75,6,-95
O=C(Nc1nc2ccccc2[nH]1)c1cc(F)cc(F)c1,-20,6,-8,-365,-6,-263
O=C(CN1C(=O)NC(c2ccc(F)cc2)C1=O)Nc1ccc2c(c1)OCCO2 (configuration not stated),9,0,-2,10,-8,3
CCCCCCOc1ccc(/C(C)=N/NC2=NCCN2)cc1[N+](=O)[O-],-2,-8,6,111*,-50,-154
CCCN1CCC(=O)N([C@H](CSc2ccc(C)cc2)CC(C)C)CC1,-6,-2,61*,-276,41,-207
O=C(Cn1cnc([N+](=O)[O-])c1)Nc1ccccc1C(F)(F)F,8,-4,-11,7,-5,9
CC(C)(C)c1ccc(CC(=O)N2CCC2(C)C(=O)NS(=O)(=O)c2ccc(F)cc2F)cc1 (configuration not stated),-7,-9,2,4,5,10
Cc1cc(C(=O)COC(=O)C2COc3ccccc3O2)c(C)n1CC1CCCO1 (configuration not stated),-2,3,-14,12,15,2
Cc1ccc(C(=O)Nc2nnc(SCC(=O)N3CCCc4ccccc43)s2)cc1,3,-97*,15,0,55*,34
O=C1C=C(O)CC(c2ccc(Cl)c(Cl)c2)C1 (configuration not stated),-10,5,-4,6,16,8
Cc1ccc(-c2csc3ncnc(SCC(=O)NCc4ccc5c(c4)OCO5)c23)cc1,8,-2,12,18,23,23
O=C(CCC(=O)OCC(F)(F)C(F)F)Nc1ccc(Cl)cc1,6,-1,8,63*,4,3
O=C(ONC1=NCCCCC1)c1c(F)cccc1F,17,-10,-12,8,-43,15
O=C(Nc1nc(-c2cc3ccccc3o2)cs1)c1ccc(S(=O)(=O)N2CCCC2)cc1,12,-16,39,-10,83*,-37
COc1ccc(S(=O)(=O)N(Cc2ccccc2)c2ccccc2C(=O)O)cc1,11,13,1,14,20,24
